In the supplement of paper PMC8728848:
The sample as a whole holds a higher share of the strongest signals than the screen did.

B1: Siglec-H (Mus musculus), Q4QQK7 (protein)
chain: MLLSRLLPLLWVLKWASGNCFILPREVIGTYPSLTLELQSVTVQEGLCVLVPCHLIEYPMNRWSDAAFGYWFHEGENTHPDSLVATNKPYQLVQKEMQSRFHFSGDCSLDIRDAQKGDNGSYFFRLEKGGKTWNFCEERISVHVTDLTHSPNISIPQTLELGRPTNVMCSVPWACERGTPPIFSWMSAALISLGPTTTLSSVLTLTPRLQDHGTNLTCQVTFPGAGVTVQKTIQLNVTYNSQNSTAHVSGRVGPGKPRPLADVVQVAMGEAAIKFLLLGICFFFLSKRSHTKRVERPATHMDQAHAVMD
B2: FBG3 (Homo sapiens), Q9H4M3 (protein)
chain: MAVGNINELPENILLELFTHVPARQLLLNCRLVCSLWRDLIDLVTLWKRKCLREGFITEDWDQPVADWKIFYFLRSLHRNLLHNPCAEEGFEFWSLDVNGGDEWKVEDLSRDQRKEFPNDQVKKYFVTSYYTCLKSQVVDLKAEGYWEELMDTTRPDIEVKDWFAARPDCGSKYQLCVQLLSSAHAPLGTFQPDPATIQQKSDAKWREVSHTFSNYPPGVRYIWFQHGGVDTHYWAGWYGPRVTNSSITIGPPLP

Assays:
Assay in all cases: glycan array binding signal (z-score within array); higher = stronger binding
Conditions in all cases: glycan notation: IUPAC condensed, linker removed
Fuc(a1-2)Gal = target: Fuc(a1-2)Gal
Summary of the method: (§1)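 The Consortium for Functional Glycomics database supplied 3228 glycan arrays, of which those lacking an available protein sequence were dropped. The binding signal, a within-array Z-score, was averaged across arrays of the same protein sequence and across linkers. Negative scores can be read as non-binding.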

[1] = target: Fuc(a1-2)Gal(b1-3)GalNAc(b1-3)Gal
Summary of the method: as §1

[2] = target: Fuc(a1-2)Gal(b1-3)GlcNAc(b1-3)Gal(b1-4)Glc
Summary of the method: as §1

[3] = target: Fuc(a1-2)[GalNAc(a1-3)]Gal(b1-3)GlcNAc
Summary of the method: as §1

[4] = target: Fuc(a1-3)[Gal(b1-4)]GlcNAc(b1-4)Gal(b1-4)[Fuc(a1-3)]GlcNAc(b1-4)Gal(b1-4)[Fuc(a1-3)]GlcNAc
Summary of the method: as §1

Fuc(a1-4)GlcNAc = target: Fuc(a1-4)GlcNAc
Summary of the method: as §1

[5] = target: Gal(b1-3)GalNAc(b1-3)Gal(a1-4)Gal(b1-4)Glc
Summary of the method: as §1

[6] = target: Gal(b1-4)GlcNAc(b1-3)Gal(b1-4)GlcNAc
Summary of the method: as §1

[7] = target: Gal(b1-4)GlcNAc(b1-3)[Gal(b1-4)GlcNAc(b1-6)]GalNAc
Summary of the method: as §1

Gal3S(b1-4)GlcNAc6S = target: Gal3S(b1-4)GlcNAc6S
Summary of the method: as §1

[8] = target: Neu5Ac(a2-3)Gal(b1-3)[Neu5Ac(a2-6)]GalNAc
Summary of the method: as §1

[9] = target: Neu5Ac(a2-6)Gal(b1-4)GlcNAc(b1-3)Gal(b1-4)GlcNAc
Summary of the method: as §1

Neu5Ac(b1-6)GalNAc = target: Neu5Ac(b1-6)GalNAc
Summary of the method: as §1

[10] = target: Neu5Gc(a2-3)Gal(b1-4)[Fuc(a1-3)]GlcNAc
Summary of the method: as §1

[11] = target: Fuc(a1-2)Gal(b1-4)GlcNAc(b1-3)Gal(b1-4)GlcNAc
Summary of the method: as §1

[12] = target: Fuc(a1-2)Gal(b1-4)GlcNAc6S
Summary of the method: as §1

Fuc(a1-2)GlcNAc = target: Fuc(a1-2)GlcNAc
Summary of the method: as §1

[13] = target: Fuc(a1-2)[Gal(a1-3)]Gal(b1-4)[Fuc(a1-3)]GlcNAc
Summary of the method: as §1

[14] = target: Fuc(a1-2)[GalNAc(a1-3)]Gal(b1-4)[Fuc(a1-3)]GlcNAc
Summary of the method: as §1

[15] = target: Fuc(a1-3)[Gal3S(b1-4)]GlcNAc6S
Summary of the method: as §1

Gal(a1-4)Gal(b1-4)Gal = target: Gal(a1-4)Gal(b1-4)Gal
Summary of the method: as §1

Gal(b1-3)Gal = target: Gal(b1-3)Gal
Summary of the method: as §1

[16] = target: Gal(b1-3)GalNAc(b1-3)Gal(b1-4)GlcNAc
Summary of the method: as §1

[17] = target: Gal(b1-3)[Neu5Ac(b2-6)]GlcNAc
Summary of the method: as §1

Gal(b1-4)Glc = target: Gal(b1-4)Glc
Summary of the method: as §1

Gal(b1-4)Glc6S = target: Gal(b1-4)Glc6S
Summary of the method: as §1

[18] = target: Gal(b1-4)GlcNAc(b1-6)[Gal(b1-3)]GalNAc
Summary of the method: as §1

Gal3S6S(b1-4)GlcNAc = target: Gal3S6S(b1-4)GlcNAc
Summary of the method: as §1

Gal3S6S(b1-4)GlcNAc6S = target: Gal3S6S(b1-4)GlcNAc6S
Summary of the method: as §1

GalNAc(a1-3)Gal = target: GalNAc(a1-3)Gal
Summary of the method: as §1

Glc(b1-6)Glc = target: Glc(b1-6)Glc
Summary of the method: as §1

Man(a1-2)Man(a1-3)Man = target: Man(a1-2)Man(a1-3)Man
Summary of the method: as §1

[19] = target: Neu5Ac(a2-3)Gal(b1-3)[Fuc(a1-4)]GlcNAc(b1-3)Gal(b1-4)[Fuc(a1-3)]GlcNAc
Summary of the method: as §1

[20] = target: Neu5Ac(a2-3)Gal(b1-4)GlcNAc6S
Summary of the method: as §1

[21] = target: Neu5Ac(a2-3)Gal(b1-4)[Fuc(a1-3)]GlcNAc(b1-3)Gal(b1-4)[Fuc(a1-3)]GlcNAc(b1-3)Gal(b1-4)[Fuc(a1-3)]GlcNAc
Summary of the method: as §1

Neu5Ac(a2-6)Gal(b1-4)Glc = target: Neu5Ac(a2-6)Gal(b1-4)Glc
Summary of the method: as §1

[22] = target: Neu5Ac(a2-8)Neu5Ac(a2-8)Neu5Ac(a2-3)[GalNAc(b1-4)]Gal(b1-4)Glc
Summary of the method: as §1

[23] = target: Neu5Ac(b2-6)Gal(b1-4)GlcNAc
Summary of the method: as §1

Binder	glycan array binding signal (z-score) (Fuc(a1-2)Gal)	glycan array binding signal (z-score) [1]	glycan array binding signal (z-score) [2]	glycan array binding signal (z-score) [3]	glycan array binding signal (z-score) [4]	glycan array binding signal (z-score) (Fuc(a1-4)GlcNAc)	glycan array binding signal (z-score) [5]	glycan array binding signal (z-score) [6]	glycan array binding signal (z-score) [7]	glycan array binding signal (z-score) (Gal3S(b1-4)GlcNAc6S)	glycan array binding signal (z-score) [8]	glycan array binding signal (z-score) [9]	glycan array binding signal (z-score) (Neu5Ac(b1-6)GalNAc)	glycan array binding signal (z-score) [10]	glycan array binding signal (z-score) [11]	glycan array binding signal (z-score) [12]	glycan array binding signal (z-score) (Fuc(a1-2)GlcNAc)	glycan array binding signal (z-score) [13]	glycan array binding signal (z-score) [14]	glycan array binding signal (z-score) [15]	glycan array binding signal (z-score) (Gal(a1-4)Gal(b1-4)Gal)	glycan array binding signal (z-score) (Gal(b1-3)Gal)	glycan array binding signal (z-score) [16]	glycan array binding signal (z-score) [17]	glycan array binding signal (z-score) (Gal(b1-4)Glc)	glycan array binding signal (z-score) (Gal(b1-4)Glc6S)	glycan array binding signal (z-score) [18]	glycan array binding signal (z-score) (Gal3S6S(b1-4)GlcNAc)	glycan array binding signal (z-score) (Gal3S6S(b1-4)GlcNAc6S)	glycan array binding signal (z-score) (GalNAc(a1-3)Gal)	glycan array binding signal (z-score) (Glc(b1-6)Glc)	glycan array binding signal (z-score) (Man(a1-2)Man(a1-3)Man)	glycan array binding signal (z-score) [19]	glycan array binding signal (z-score) [20]	glycan array binding signal (z-score) [21]	glycan array binding signal (z-score) (Neu5Ac(a2-6)Gal(b1-4)Glc)	glycan array binding signal (z-score) [22]	glycan array binding signal (z-score) [23]
B1	-0.112	2.48	2.46	-0.271	-0.236	-0.188	-0.31	-0.348	6.24	-0.224	2.4	1.02	0.697	-0.29																								
B2	0.149									2.99					-0.582	0.121	-0.096	0.034	0.422	1.94	-0.387	-0.052	-0.569	-0.544	0.009	0.065	-0.478	1.73	7.93	-0.033	1.71	-0.171	0.235	-0.064	-0.514	-0.34	0.271	-0.75
